# Data from publication PMC7862700, “An all-to-all approach to the identification of sequence-specific readers for epigenetic DNA modifications on cytosine”.
# How the values were obtained:
# Test in all cases: DAPPL (digital affinity profiling via proximity ligation, sequencing); 10 mM Tris-HCl pH 7.5, 50 mM NaCl, 1 mM DTT, 4% glycerol, room temperature, 30 min; GST-TFs on glutathione beads, 16-mer random dsDNA library, 0.1% formaldehyde crosslink after washing; high values mean tight binding
# Conditions in all cases: protein: recombinant; tags: N-terminal GST; dsDNA, one strand shown
# ETV1 = ETV1 (Homo sapiens, UniProt P50549 1-477)
# ETV1, sequence (P50549 whole entry, the tested form may be a part): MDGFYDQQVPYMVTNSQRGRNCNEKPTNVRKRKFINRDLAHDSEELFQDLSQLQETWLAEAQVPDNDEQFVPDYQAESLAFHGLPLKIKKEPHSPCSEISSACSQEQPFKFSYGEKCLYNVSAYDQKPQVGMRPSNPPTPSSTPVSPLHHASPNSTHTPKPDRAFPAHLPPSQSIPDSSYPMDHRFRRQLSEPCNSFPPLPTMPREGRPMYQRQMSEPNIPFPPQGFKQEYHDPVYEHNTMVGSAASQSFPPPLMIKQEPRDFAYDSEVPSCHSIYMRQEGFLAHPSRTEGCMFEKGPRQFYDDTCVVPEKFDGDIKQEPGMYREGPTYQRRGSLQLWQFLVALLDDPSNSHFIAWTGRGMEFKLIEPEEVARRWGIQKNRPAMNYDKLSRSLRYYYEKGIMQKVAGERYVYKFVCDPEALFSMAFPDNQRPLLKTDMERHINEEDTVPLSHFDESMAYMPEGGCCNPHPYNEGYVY
# In short: (§1)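 After expression in yeast as GST fusions, human transcription factors were bound to glutathione beads, DNA-barcoded and mixed with a tag-only sample. The pools were incubated with 200 nmole of a 16-mer random double-stranded DNA library in Tris/NaCl/DTT/glycerol buffer (30 min, room temperature), washed and crosslinked with 0.1% formaldehyde. Proximity ligation with BsaI/T4 ligase ran for 1 h at 37 °C, before PCR amplification and sequencing on an Illumina NextSeq500. Binding signal is a hexamer's read frequency for a factor divided by its frequency for the tag-only sample.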
# ERF = biological target: T1, ERF (Homo sapiens, UniProt P50548 1-548)
# T1 sequence: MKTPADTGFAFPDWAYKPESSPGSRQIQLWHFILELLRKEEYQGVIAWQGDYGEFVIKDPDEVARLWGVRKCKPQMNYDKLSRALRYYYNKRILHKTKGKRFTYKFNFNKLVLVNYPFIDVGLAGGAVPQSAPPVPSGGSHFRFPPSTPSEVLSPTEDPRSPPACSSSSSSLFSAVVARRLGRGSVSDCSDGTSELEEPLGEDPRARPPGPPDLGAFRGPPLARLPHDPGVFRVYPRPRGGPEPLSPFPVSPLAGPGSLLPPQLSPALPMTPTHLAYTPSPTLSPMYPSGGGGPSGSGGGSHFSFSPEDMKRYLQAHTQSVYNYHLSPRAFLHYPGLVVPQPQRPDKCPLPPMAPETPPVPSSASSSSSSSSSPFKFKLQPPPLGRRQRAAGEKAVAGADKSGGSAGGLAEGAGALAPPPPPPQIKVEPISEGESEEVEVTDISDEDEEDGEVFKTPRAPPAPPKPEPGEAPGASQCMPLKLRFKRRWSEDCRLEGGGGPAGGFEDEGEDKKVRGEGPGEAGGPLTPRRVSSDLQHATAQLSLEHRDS
# In short: as §1
# ETV3L = biological target: T2, ETV3L (Homo sapiens, UniProt Q6ZN32 1-361)
# T2 sequence: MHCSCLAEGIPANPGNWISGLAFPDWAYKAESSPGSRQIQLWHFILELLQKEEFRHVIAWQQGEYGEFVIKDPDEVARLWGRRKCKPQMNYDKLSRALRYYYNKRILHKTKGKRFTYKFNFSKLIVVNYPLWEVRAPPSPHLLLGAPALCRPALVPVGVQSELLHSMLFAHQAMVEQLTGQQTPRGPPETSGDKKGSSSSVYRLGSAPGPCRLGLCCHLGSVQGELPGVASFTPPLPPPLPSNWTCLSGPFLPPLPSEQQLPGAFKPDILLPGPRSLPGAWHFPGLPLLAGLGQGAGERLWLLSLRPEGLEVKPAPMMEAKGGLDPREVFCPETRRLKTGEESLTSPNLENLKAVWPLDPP
# In short: as §1
# ETS2 = biological target: T3, ETS2 (Homo sapiens, UniProt P15036 1-469)
# T3 sequence: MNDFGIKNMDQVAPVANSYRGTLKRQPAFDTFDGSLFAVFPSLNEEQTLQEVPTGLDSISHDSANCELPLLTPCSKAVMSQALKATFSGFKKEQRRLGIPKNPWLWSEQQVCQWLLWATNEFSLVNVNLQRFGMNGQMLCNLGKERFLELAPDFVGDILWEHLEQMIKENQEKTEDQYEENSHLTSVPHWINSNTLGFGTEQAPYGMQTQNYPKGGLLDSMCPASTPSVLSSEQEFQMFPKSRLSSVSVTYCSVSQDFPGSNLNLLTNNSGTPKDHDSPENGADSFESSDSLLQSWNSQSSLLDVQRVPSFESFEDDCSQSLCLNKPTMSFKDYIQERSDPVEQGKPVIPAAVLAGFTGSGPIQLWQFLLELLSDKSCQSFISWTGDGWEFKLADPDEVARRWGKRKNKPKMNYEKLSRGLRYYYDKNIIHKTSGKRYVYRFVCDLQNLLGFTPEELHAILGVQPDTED
# In short: as §1
# SPDEF = biological target: T4, SPDEF (Homo sapiens, UniProt O95238 1-335)
# T4 sequence: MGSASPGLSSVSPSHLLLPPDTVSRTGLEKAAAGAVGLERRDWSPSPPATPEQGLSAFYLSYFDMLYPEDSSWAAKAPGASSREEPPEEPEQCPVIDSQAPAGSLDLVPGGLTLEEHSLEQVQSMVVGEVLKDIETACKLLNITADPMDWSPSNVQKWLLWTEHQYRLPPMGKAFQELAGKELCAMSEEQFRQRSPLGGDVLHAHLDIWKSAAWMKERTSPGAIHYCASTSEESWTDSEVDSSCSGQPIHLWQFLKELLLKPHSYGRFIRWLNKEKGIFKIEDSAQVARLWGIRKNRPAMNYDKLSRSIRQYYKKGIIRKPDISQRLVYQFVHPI
# In short: as §1
# ETV7 = biological target: T5, ETV7 (Homo sapiens, UniProt Q9Y603 1-341)
# T5 sequence: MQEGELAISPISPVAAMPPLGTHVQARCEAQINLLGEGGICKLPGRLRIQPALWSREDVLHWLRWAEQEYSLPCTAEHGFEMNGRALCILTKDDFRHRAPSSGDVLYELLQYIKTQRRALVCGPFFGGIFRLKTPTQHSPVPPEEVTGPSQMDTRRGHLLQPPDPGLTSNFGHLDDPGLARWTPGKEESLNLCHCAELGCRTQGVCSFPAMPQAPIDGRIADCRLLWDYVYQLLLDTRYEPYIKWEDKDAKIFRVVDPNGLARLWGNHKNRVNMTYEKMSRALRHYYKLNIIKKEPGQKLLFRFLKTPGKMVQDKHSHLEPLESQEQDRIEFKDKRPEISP
# In short: as §1
# ELF5 = biological target: T6, ELF5 (Homo sapiens, UniProt Q9UKW6-2 1-255)
# T6 sequence: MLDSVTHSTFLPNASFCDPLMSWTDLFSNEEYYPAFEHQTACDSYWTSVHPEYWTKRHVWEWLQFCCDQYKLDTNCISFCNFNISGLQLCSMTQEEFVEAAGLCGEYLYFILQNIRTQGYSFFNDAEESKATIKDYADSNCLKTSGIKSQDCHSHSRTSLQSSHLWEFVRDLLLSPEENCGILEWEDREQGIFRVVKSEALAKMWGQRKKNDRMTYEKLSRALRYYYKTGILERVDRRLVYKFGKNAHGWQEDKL
# In short: as §1
# ETV3 = biological target: T7, ETV3 (Homo sapiens, UniProt P41162-2 1-143)
# T7 sequence: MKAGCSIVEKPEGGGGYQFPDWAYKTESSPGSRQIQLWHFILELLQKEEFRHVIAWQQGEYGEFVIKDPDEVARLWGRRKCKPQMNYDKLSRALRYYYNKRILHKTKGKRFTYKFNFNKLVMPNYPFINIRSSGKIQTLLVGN
# In short: as §1
# ETV6 = ETV6 (Homo sapiens, UniProt P41212 1-452)
# ETV6, sequence (P41212 whole entry): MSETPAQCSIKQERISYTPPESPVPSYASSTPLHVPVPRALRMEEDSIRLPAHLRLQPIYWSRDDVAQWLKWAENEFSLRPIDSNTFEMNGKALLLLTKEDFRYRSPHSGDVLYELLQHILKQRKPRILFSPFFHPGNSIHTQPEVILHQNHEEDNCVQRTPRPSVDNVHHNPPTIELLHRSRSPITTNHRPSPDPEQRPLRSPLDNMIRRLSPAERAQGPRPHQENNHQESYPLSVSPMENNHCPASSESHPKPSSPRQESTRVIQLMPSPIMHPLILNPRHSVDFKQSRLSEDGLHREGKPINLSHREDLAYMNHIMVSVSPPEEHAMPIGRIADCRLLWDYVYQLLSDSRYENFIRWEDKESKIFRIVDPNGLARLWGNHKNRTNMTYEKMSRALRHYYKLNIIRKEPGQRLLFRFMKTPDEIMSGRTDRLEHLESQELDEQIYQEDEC
# In short: as §1
sequence,measurement,setting,value
TACCTC,binding signal,ETV1,"1.29 fold enrichment (6-mer frequency, TF over GST control)"
same,binding signal,ERF,"1.32 fold enrichment (6-mer frequency, TF over GST control)"
same,binding signal,ETV3L,"1.43 fold enrichment (6-mer frequency, TF over GST control)"
same,binding signal,ETS2,"1.26 fold enrichment (6-mer frequency, TF over GST control)"
same,binding signal,SPDEF,"1.23 fold enrichment (6-mer frequency, TF over GST control)"
same,binding signal,ETV7,"1.19 fold enrichment (6-mer frequency, TF over GST control)"
same,binding signal,ELF5,"1.29 fold enrichment (6-mer frequency, TF over GST control)"
same,binding signal,ETV3,"1.25 fold enrichment (6-mer frequency, TF over GST control)"
same,binding signal,ETV6,"1.11 fold enrichment (6-mer frequency, TF over GST control)"
